# Results: ChEMBL document CHEMBL2218924, “A broad activity screen in support of a chemogenomic map for kinase signalling research and drug discovery” (Biochem J, 2013)
# Tests used:
# [1] = biological target: Tyrosine-protein kinase SYK (Homo sapiens) (UniProt P43405); conditions: at 10 µM
# [2] = biological target: T1, Mitogen-activated protein kinase kinase kinase 7 (Homo sapiens) (UniProt O43318); conditions: at 1 µM
# T1 sequence (whole entry): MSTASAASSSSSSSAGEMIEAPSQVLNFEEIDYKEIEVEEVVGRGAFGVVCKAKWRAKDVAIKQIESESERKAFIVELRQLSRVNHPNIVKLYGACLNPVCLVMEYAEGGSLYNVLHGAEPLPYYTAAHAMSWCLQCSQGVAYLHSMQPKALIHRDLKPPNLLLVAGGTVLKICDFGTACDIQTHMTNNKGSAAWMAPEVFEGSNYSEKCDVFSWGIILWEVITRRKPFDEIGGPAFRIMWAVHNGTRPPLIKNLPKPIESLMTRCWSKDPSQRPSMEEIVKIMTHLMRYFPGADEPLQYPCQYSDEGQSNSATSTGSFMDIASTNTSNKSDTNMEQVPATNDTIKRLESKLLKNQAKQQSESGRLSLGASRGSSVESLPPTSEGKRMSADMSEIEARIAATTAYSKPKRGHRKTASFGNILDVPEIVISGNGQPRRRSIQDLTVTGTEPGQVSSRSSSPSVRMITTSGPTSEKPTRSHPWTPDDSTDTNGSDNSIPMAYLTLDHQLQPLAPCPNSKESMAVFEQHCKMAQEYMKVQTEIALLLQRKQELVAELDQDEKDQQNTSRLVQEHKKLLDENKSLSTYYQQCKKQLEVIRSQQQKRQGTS
# [3] = biological target: T1, Mitogen-activated protein kinase kinase kinase 7 (Homo sapiens); conditions: at 10 µM
# [4] = biological target: T2, Serine/threonine-protein kinase TAO1 (Homo sapiens) (UniProt Q7L7X3); conditions: at 1 µM
# T2 sequence (whole entry): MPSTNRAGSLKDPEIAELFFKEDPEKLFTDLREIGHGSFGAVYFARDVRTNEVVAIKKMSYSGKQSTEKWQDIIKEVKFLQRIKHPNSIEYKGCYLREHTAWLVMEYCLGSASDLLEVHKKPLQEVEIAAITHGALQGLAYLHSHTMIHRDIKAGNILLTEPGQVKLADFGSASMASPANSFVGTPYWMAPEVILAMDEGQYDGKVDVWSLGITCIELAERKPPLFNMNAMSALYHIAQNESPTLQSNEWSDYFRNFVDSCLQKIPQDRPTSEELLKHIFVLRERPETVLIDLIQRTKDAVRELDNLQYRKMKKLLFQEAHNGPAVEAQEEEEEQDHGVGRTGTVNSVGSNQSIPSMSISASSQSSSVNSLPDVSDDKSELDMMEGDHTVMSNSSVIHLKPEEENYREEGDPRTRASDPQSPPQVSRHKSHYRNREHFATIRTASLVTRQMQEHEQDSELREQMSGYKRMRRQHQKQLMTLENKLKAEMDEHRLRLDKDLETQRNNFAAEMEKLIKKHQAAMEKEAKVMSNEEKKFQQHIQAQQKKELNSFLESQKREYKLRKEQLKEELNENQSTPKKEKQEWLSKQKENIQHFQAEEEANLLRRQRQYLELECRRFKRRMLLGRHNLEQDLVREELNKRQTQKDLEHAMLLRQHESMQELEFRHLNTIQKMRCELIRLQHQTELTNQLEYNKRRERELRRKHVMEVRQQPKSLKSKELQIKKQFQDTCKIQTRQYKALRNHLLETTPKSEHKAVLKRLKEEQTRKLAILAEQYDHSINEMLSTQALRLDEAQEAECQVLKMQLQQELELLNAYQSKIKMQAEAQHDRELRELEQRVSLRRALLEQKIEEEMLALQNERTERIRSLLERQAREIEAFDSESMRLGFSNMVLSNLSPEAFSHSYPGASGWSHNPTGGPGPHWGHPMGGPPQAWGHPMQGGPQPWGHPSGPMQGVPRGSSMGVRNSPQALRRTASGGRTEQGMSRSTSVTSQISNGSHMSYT
# [5] = biological target: T2, Serine/threonine-protein kinase TAO1 (Homo sapiens); conditions: at 10 µM
# [6] = biological target: T3, Serine/threonine-protein kinase TAO3 (Homo sapiens) (UniProt Q9H2K8); conditions: at 1 µM
# T3 sequence (whole entry): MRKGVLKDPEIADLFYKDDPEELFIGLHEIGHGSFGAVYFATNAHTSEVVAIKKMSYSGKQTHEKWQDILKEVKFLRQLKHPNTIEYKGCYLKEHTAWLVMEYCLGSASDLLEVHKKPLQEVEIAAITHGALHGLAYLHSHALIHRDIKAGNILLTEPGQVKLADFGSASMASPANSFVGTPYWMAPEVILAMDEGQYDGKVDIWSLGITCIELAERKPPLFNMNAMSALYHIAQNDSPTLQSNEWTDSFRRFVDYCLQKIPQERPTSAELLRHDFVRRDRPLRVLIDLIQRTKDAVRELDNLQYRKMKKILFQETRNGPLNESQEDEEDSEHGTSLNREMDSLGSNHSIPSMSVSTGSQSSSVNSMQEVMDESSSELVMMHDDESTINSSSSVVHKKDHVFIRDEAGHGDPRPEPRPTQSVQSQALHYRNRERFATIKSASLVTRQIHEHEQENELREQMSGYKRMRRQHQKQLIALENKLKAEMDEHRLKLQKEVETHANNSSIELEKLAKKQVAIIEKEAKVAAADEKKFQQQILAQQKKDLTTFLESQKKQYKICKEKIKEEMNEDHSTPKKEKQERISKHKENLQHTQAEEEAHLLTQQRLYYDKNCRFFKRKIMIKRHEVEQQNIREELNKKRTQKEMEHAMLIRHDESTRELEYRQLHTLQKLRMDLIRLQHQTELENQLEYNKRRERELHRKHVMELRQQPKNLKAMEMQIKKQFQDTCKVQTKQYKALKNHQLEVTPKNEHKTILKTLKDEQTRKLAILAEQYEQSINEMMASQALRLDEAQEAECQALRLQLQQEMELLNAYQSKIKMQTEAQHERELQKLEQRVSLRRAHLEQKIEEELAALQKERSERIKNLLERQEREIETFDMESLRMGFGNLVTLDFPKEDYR
# [7] = biological target: T3, Serine/threonine-protein kinase TAO3 (Homo sapiens); conditions: at 10 µM
# [8] = biological target: T4, Serine/threonine-protein kinase TBK1 (Homo sapiens) (UniProt Q9UHD2); conditions: at 1 µM
# T4 sequence (whole entry): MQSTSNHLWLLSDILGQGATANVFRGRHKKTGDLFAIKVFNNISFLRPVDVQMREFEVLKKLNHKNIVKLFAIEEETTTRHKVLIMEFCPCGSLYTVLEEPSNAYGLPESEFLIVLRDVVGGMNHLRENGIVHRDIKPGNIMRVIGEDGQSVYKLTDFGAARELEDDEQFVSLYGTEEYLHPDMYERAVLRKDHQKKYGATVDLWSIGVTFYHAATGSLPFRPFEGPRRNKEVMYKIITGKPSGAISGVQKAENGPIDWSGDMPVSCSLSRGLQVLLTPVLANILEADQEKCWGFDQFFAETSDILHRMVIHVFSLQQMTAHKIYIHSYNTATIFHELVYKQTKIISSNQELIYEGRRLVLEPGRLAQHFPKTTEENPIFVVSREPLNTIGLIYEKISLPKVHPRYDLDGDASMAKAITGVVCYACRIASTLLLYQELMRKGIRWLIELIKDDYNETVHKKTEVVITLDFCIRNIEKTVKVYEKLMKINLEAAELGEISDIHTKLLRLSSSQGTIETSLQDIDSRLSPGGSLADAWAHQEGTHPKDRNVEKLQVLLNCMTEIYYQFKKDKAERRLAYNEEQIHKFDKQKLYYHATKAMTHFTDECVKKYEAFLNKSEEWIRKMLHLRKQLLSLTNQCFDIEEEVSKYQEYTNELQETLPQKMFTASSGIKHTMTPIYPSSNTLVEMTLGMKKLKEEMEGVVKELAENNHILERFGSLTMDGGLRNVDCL
# [9] = biological target: T4, Serine/threonine-protein kinase TBK1 (Homo sapiens); conditions: at 10 µM
# [10] = biological target: Insulin-like growth factor 1 receptor (Homo sapiens) (UniProt P08069); conditions: at 1 µM
# [11] = biological target: Insulin-like growth factor 1 receptor (Homo sapiens) (UniProt P08069); conditions: at 10 µM
# [12] = biological target: T5, Inhibitor of nuclear factor kappa-B kinase subunit alpha (Homo sapiens) (UniProt O15111); conditions: at 10 µM
# T5 sequence (whole entry): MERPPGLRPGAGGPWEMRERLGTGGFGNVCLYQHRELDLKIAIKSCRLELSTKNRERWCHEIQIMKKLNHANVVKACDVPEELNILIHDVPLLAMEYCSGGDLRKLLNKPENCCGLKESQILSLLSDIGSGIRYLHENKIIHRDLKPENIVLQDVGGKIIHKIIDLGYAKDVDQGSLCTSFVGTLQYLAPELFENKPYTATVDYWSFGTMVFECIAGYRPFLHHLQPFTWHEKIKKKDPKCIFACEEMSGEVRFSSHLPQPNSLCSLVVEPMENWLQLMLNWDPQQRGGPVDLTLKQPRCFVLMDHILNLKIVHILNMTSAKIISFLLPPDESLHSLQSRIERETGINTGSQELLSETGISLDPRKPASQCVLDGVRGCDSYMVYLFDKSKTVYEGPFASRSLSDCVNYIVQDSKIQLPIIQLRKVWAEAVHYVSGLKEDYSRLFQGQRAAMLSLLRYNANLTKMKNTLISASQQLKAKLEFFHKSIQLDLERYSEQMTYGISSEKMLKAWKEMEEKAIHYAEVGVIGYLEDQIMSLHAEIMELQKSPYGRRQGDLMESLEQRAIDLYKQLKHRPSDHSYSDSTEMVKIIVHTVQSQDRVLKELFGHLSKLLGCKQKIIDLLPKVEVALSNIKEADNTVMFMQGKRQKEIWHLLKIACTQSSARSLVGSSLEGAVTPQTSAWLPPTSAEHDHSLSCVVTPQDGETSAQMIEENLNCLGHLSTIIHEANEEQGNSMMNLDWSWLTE
# [13] = biological target: T6, Inhibitor of nuclear factor kappa-B kinase subunit beta (Homo sapiens) (UniProt O14920); conditions: at 1 µM
# T6 sequence (whole entry): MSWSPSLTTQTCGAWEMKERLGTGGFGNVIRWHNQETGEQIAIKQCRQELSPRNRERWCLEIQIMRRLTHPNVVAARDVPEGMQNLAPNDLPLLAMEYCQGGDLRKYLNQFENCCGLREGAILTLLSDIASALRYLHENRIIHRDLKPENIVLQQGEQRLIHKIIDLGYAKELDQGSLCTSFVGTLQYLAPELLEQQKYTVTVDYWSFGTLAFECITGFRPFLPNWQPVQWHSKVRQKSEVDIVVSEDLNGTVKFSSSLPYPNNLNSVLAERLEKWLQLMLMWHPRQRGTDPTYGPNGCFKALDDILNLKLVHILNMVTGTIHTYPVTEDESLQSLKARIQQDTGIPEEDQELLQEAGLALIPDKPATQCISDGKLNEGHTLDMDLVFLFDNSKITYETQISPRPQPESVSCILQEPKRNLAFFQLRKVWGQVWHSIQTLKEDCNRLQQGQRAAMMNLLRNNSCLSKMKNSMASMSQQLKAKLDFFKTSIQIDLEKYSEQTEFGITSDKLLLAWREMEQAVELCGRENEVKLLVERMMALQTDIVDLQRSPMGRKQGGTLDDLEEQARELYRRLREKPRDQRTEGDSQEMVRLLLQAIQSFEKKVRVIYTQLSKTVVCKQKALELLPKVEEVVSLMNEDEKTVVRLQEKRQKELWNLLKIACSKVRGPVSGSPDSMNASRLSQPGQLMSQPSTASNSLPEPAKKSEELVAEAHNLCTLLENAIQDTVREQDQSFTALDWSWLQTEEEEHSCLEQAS
# [14] = biological target: Insulin receptor (Homo sapiens) (UniProt P06213); conditions: at 1 µM
# Chain of Insulin receptor (Homo sapiens) (P06213 28-758 limits assumed): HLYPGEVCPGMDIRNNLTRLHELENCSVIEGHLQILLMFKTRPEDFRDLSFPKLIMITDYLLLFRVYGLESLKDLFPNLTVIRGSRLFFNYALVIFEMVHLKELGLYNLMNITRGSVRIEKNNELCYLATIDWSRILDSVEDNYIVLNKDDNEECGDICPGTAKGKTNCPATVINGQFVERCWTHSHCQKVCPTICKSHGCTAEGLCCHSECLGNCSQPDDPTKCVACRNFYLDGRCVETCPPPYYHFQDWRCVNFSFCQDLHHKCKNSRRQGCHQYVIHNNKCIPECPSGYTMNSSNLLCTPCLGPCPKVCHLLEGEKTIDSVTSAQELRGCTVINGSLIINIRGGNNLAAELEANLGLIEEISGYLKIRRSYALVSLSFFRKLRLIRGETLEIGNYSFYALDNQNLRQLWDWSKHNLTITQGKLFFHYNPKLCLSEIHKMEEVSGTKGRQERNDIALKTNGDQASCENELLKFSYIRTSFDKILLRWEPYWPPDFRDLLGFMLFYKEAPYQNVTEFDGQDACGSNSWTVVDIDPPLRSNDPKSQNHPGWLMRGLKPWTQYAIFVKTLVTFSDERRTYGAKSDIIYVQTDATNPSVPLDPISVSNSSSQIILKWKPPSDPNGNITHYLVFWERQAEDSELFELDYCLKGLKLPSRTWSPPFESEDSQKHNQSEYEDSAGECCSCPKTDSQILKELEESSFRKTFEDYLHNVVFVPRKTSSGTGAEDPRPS
# Chain of Insulin receptor (Homo sapiens) (P06213 763-1382 limits assumed): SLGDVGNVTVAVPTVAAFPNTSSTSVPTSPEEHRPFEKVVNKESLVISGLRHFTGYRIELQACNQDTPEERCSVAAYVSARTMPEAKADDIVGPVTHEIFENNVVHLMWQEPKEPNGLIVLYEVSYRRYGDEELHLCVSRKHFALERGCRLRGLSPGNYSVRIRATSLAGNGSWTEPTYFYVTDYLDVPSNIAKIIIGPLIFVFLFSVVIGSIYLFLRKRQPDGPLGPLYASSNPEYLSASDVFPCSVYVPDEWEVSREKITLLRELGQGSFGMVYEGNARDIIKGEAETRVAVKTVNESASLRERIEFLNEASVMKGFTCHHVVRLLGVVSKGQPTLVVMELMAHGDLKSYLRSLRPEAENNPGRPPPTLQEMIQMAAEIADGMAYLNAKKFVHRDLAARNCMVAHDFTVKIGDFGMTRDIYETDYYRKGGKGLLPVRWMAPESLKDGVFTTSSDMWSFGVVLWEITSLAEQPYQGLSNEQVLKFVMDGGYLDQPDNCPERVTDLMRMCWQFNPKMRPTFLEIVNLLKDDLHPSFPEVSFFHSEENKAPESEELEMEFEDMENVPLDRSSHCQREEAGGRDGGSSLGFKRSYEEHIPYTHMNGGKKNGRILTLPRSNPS
# Chain of Insulin-like growth factor 1 receptor (Homo sapiens) (P08069 31-736 limits assumed): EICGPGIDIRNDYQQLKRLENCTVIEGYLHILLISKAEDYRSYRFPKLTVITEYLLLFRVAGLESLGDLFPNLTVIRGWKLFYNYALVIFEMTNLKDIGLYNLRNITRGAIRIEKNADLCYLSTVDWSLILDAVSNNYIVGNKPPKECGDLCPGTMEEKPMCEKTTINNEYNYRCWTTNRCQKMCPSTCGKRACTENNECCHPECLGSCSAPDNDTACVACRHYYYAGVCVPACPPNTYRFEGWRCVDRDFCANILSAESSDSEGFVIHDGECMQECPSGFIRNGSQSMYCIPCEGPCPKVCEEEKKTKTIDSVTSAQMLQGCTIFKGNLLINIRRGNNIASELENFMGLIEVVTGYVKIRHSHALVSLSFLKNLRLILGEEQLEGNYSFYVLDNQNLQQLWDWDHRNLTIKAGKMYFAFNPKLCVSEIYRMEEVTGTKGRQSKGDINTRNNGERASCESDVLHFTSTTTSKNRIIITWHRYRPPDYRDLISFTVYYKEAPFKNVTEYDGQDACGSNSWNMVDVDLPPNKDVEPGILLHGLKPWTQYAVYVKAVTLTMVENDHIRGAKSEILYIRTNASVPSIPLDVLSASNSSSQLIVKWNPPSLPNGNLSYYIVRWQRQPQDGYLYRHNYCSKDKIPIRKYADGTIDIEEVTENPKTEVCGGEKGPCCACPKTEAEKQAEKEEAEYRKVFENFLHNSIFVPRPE
# Chain of Insulin-like growth factor 1 receptor (Homo sapiens) (P08069 741-1367 limits assumed): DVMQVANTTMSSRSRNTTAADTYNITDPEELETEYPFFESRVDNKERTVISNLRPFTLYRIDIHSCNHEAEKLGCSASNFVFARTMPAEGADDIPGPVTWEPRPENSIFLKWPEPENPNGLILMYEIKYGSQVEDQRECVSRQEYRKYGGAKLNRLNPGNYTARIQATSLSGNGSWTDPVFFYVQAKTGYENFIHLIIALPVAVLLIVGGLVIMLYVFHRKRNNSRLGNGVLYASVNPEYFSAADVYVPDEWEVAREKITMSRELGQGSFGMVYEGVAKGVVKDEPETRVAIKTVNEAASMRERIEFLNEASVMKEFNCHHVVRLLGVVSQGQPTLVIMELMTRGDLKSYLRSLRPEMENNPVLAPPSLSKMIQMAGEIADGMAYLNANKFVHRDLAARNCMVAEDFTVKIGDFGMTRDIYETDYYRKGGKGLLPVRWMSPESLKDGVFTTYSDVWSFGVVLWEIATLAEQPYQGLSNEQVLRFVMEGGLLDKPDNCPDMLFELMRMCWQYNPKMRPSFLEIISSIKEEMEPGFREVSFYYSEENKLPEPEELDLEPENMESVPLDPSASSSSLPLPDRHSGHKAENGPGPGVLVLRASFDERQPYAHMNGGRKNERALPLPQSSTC
structure (smiles),measurement,setting,value
CCN(CC)CCNC(=O)c1c(C)[nH]c(/C=C2\C(=O)Nc3ccc(Cl)cc32)c1C,residual activity,[1],33%
same,residual activity,[2],4%
same,residual activity,[3],-3%
same,residual activity,[4],71%
same,residual activity,[5],18%
same,residual activity,[6],79%
same,residual activity,[7],24%
same,residual activity,[8],15%
same,residual activity,[9],1%
same,residual activity,[10],30%
same,residual activity,[11],3%
same,residual activity,[12],65%
same,residual activity,[13],98%
same,residual activity,[14],32%
